High-throughput results as filed in PubChem.
Compounds with a hit are over-represented: about 6.2% of the library has one in this group of screens.
S2 tox: Viability Counterscreen for Primary qHTS for Inhibitors of ATXN expression | S2 cells (HEK-293 line with an ATXN2-luciferase reporter) viability, CellTiter-Fluor protease fluorescence, 24 h | AID 651635, 2014 | 0.49% of 400,000 active | Potency, µM (series often up to 56.7 µM), actives largely listed as cytotoxic; further: nearly all actives have a fitted effect of over 40% in size
HT1080NT lethal: qHTS for induction of synthetic lethality in tumor cells producing 2HG: qHTS for the HT-1080-NT fibrosarcoma cell line; HT-1080-NT fibrosarcoma viability, CellTiter-Glo ATP luminescence, 48 h; Potency, µM (series often up to 46.1 µM), without a hit: at the top dose activity, negative = less viability, hits mostly cytotoxic; 1.6% of 360,000 active;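 further: NT is the 2HG producing partner of a matched IDH1 knockdown line; 0% = DMSO-treated cells and -100% = media-only wells without cells; nearly all actives have a fitted effect of over 55% in size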
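Viability of the 2HG-overproducing fibrosarcoma line after 48 hours of compound exposure at 37 degrees C was determined by luminescence with CellTiter-Glo, and concentration-effect curves were then fitted and categorized.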
HT1080 IDH1KD tx: qHTS for induction of synthetic lethality in tumor cells producing 2HG: qHTS for the HT-1080-IDH1KD cell line; AID 686971, 2013; HT-1080 IDH1 knockdown viability, ATP luminescence, 48 h; Potency, µM (highest dose often 46.1 µM), inactives show at the top dose activity, negative = toxicity, actives largely listed as cytotoxic; 2% of 360,000 active;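 further: 0% = DMSO wells and -100% = cell-free medium wells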
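After a 2 h attachment period, IDH1KD HT-1080 cells took pin-transferred compound for 48 h at 37 °C; ATP-based luminescence after 10 min room-temperature reagent incubation reported viability.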
KB-3-1 tox: qHTS assay for MDR1-selective chemotherapeutics: Primary screen using the parental adenocarcinoma cell KB-3-1; KB-3-1 viability, CellTiter-Glo ATP luminescence, 72 h; Potency, µM (doses to about 46.1 µM), actives largely listed as cytotoxic; 1.4% of 400,000 active; AID 1347075, 2019; further: on the % scale 0 is the no-effect control and ±100 the full control effect; nearly all actives have a fitted effect of over 60% in size
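KB-3-1 cells, DMEM (no phenol red) + 10% FBS; compound by pin transfer, 72 h, 37 °C. Readout: CellTiter-Glo luminescence after 10 min. Data normalized, curve-fitted.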
KB-V1 cytotox: qHTS assay for MDR1-selective chemotherapeutics: Primary screen using the drug-selected MDR subline cells KB-V1 | KB-V1 MDR cells viability, CellTiter-Glo, 72 h | Potency, µM (top dose mostly 46.1 µM), usual class: cytotoxic | 3.4% of 400,000 active | AID 1347076, 2019; further: on the % scale 0 is the no-effect control and ±100 the full control effect; nearly all actives have a fitted effect of over 60% in size
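Potencies derive from concentration-effect curves fitted to normalized luminescence (CellTiter-Glo) of KB-V1 cells treated for 72 h at 37 degrees C in phenol-red-free DMEM containing 10% FBS.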
ATXN2 expr inh: Primary qHTS for Inhibitors of ATXN expression; HEK-293 ATXN2-luciferase reporter, luminescence, 24 h; Potency, µM (doses to about 57 µM), for inactives: at the highest dose activity change, negative = inhibition, hits mostly inhibitors; AID 1745845, 2022; 0.72% of 360,000 active; further: on the % scale 0 is the no-effect control and ±100 the full control effect; nearly all actives have a fitted effect of over 55% in size
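qHTS (up to 57 uM final) was run with 24 h compound exposure of reporter cells at 37 °C. Each well was multiplexed: SteadyGlo luminescence measured ATXN2-luciferase expression after a fluorogenic Gly-Phe-AFC viability readout (25 uM final).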
Starred values were filed as active, the others as inactive. The call rests on the fitted dose curve; in most records, active means well fitted curve in the direction sought with a large enough effect; inconclusive means small, poorly fitted or top-dose-only effect, or another doubt; inactive means no such curve, though single readings can be large; an effect the other way counts as inactive or inconclusive. Potency means the concentration at half of the fitted maximal effect.

Results for COC(=O)[C@@]12C[C@@H](CC(=O)NCc3cccs3)C(=O)N(Cc3cccc4ccccc34)C1=CCC(C)(C)C2 ?
HT1080NT lethal: inconclusive; HT1080 IDH1KD tx: inconclusive; KB-3-1 tox: inconclusive; KB-V1 cytotox: 16µM*

How did O=C(CC1Sc2ccccc2NC1=O)NNc1cccc(Cl)c1Cl (centres undefined) do in these assays?
S2 tox: inactive; HT1080NT lethal: inconclusive; HT1080 IDH1KD tx: inconclusive; KB-3-1 tox: inactive; KB-V1 cytotox: 21µM*; ATXN2 expr inh: inconclusive

What do the screens show for `CCC(C)Sc1cccc(-c2nc3ccc(Cl)cn3c2NCc2ccccc2)c1` (centres undefined)?
S2 tox: inactive; HT1080NT lethal: inconclusive; HT1080 IDH1KD tx: inconclusive; KB-3-1 tox: inactive; KB-V1 cytotox: inconclusive; ATXN2 expr inh: -32%

Results for COc1ccc(-c2nnc3c4ccccc4c(C)nn23)cc1 ?
S2 tox: inactive; HT1080NT lethal: inconclusive; HT1080 IDH1KD tx: inconclusive; KB-3-1 tox: inactive; KB-V1 cytotox: 3.7µM*; ATXN2 expr inh: 38%

Results for O=C1Nc2ccc(Br)cc2C1Cc1ccccc1F (centres undefined) ?
S2 tox: inactive; HT1080NT lethal: 2%; HT1080 IDH1KD tx: -2%; KB-3-1 tox: inactive; KB-V1 cytotox: inactive; ATXN2 expr inh: -11%

Results for CC(C)Cc1nc2oc3c(Cl)ncnc3c2c2c1CCCC2 ?
S2 tox: inconclusive; HT1080NT lethal: 8%; HT1080 IDH1KD tx: 22%; KB-3-1 tox: inactive; KB-V1 cytotox: inactive; ATXN2 expr inh: 32µM*

Results for C/C(=N\NC(=O)c1cc(C)nc2ccccc12)c1ccc([N+](=O)[O-])cc1 ?
S2 tox: inactive; HT1080NT lethal: -14%; HT1080 IDH1KD tx: -25%; KB-3-1 tox: inactive; KB-V1 cytotox: inactive; ATXN2 expr inh: -4%

What do the screens show for `CC(C)(C)C(=O)Nc1ccccc1C(=O)OCc1cc(=O)n2ccsc2n1`?
S2 tox: inactive; KB-3-1 tox: inactive; KB-V1 cytotox: inconclusive; ATXN2 expr inh: -1%

How did CCc1ccc(NC(=O)c2ccc(F)c(S(=O)(=O)NCC3COc4ccccc4O3)c2)cc1 (centres undefined) do in these assays?
S2 tox: inconclusive; HT1080NT lethal: -11%; HT1080 IDH1KD tx: -19%; KB-3-1 tox: inconclusive; KB-V1 cytotox: 3.3µM*; ATXN2 expr inh: inconclusive

How did CC(=O)Nc1ccc(C(=O)CSc2cc(C)c3cccc(C)c3n2)cc1 do in these assays?
S2 tox: inconclusive; HT1080NT lethal: -1%; HT1080 IDH1KD tx: -1%; KB-3-1 tox: inconclusive; KB-V1 cytotox: 13µM*; ATXN2 expr inh: -4%

Results for COC1=CC(=O)C=C(OC)C1=O ?
S2 tox: inconclusive; HT1080NT lethal: 18µM*; HT1080 IDH1KD tx: inconclusive; KB-3-1 tox: inconclusive; KB-V1 cytotox: inactive; ATXN2 expr inh: 5.6µM*

What do the screens show for `Cc1ccc(CNC(=O)CCCN2C(=O)COc3ccc(C)cc32)cc1`?
S2 tox: inactive; KB-3-1 tox: inactive; KB-V1 cytotox: inactive; ATXN2 expr inh: 11%

What do the screens show for `CNc1ccc(/C=C/C(=O)c2cccc3ccccc23)cc1[N+](=O)[O-]`?
S2 tox: inconclusive; HT1080NT lethal: 15%; HT1080 IDH1KD tx: 1%; KB-3-1 tox: inconclusive; KB-V1 cytotox: 15µM*; ATXN2 expr inh: inconclusive

How did CCCc1nc([N+](=O)[O-])c(S(=O)(=O)c2ccccc2)n1CC(C)C do in these assays?
S2 tox: inconclusive; HT1080NT lethal: -10%; HT1080 IDH1KD tx: inconclusive; KB-3-1 tox: inconclusive; KB-V1 cytotox: inactive; ATXN2 expr inh: inconclusive

Results for CCCN(c1ccc(C(C)C)cc1)S(=O)(=O)c1ccc2c(c1)CCN2C(=O)CC ?
S2 tox: inactive; KB-3-1 tox: inactive; KB-V1 cytotox: inactive; ATXN2 expr inh: -9%

How did Oc1c(C(c2ccccn2)N2CCCCC2)cc(Cl)c2cccnc12 (centres undefined) do in these assays?
S2 tox: inactive; HT1080NT lethal: 15µM*; HT1080 IDH1KD tx: 16µM*; KB-3-1 tox: inconclusive; KB-V1 cytotox: inconclusive; ATXN2 expr inh: inconclusive

What do the screens show for `Cc1c(C)n(Cc2ccc(F)cc2)c2ccc(C(=O)N3CCN(c4ccc(Cl)cc4)CC3)cc12`?
KB-3-1 tox: inactive; KB-V1 cytotox: inactive

Results for O=C(Nc1ccc(Cc2ccncc2)cc1)C1CCC(N2C(=O)C3CC=CCC3C2=O)CC1 (centres undefined) ?
S2 tox: inactive; HT1080NT lethal: -25%; HT1080 IDH1KD tx: -21%; KB-3-1 tox: inactive; KB-V1 cytotox: 15µM*; ATXN2 expr inh: -5%

What do the screens show for `Cc1ccc(C(C)C)c(OCc2ccc(C(=O)Nc3ccc(S(N)(=O)=O)cc3C)o2)c1`?
S2 tox: inconclusive; KB-3-1 tox: inactive; KB-V1 cytotox: inactive; ATXN2 expr inh: inconclusive

What do the screens show for `CC(=O)NCCNC(=O)C1(C)Cc2c(-c3ccc(C(N)=O)cc3)ccnc2O1` (centres undefined)?
S2 tox: inactive; HT1080NT lethal: 15%; HT1080 IDH1KD tx: 3%; KB-3-1 tox: inactive; KB-V1 cytotox: inactive; ATXN2 expr inh: 10%

Results for CCOc1ccc(NC(=O)Cn2nc(-c3ccncc3)ccc2=O)cc1 ?
S2 tox: inactive; KB-3-1 tox: inactive; KB-V1 cytotox: inactive; ATXN2 expr inh: 2%

How did CCn1c(SCC(=O)N2CCN(c3ccccc3)CC2)nc2c([nH]c3ccccc32)c1=O do in these assays?
S2 tox: inactive; HT1080NT lethal: -1%; HT1080 IDH1KD tx: 11%; KB-3-1 tox: inconclusive; KB-V1 cytotox: inactive; ATXN2 expr inh: -11%

How did CCCCn1c2ccc(F)cc2c2nnc(SCCN3CCCCC3)nc21 do in these assays?
S2 tox: inconclusive; HT1080NT lethal: 7%; HT1080 IDH1KD tx: 1%; KB-3-1 tox: inconclusive; KB-V1 cytotox: inactive; ATXN2 expr inh: 5%

Results for CCc1ccc(NC(=O)c2ccccc2NC(=O)C2CCCO2)cc1 (centres undefined) ?
S2 tox: inactive; HT1080NT lethal: -3%; HT1080 IDH1KD tx: -3%; KB-3-1 tox: inactive; KB-V1 cytotox: 6.5µM*; ATXN2 expr inh: 66%

Results for Cc1cccc(CNC(=O)c2ccc3nc(-c4ccccc4)c(-c4ccccc4)nc3c2)c1 ?
KB-3-1 tox: inactive; KB-V1 cytotox: inactive

Results for CCN1/C(=C/c2ccc3cc(C)ccc3[n+]2CC)Sc2cc(C)ccc21 ?
HT1080NT lethal: 16µM*; HT1080 IDH1KD tx: 23µM*; KB-3-1 tox: inconclusive; KB-V1 cytotox: inactive; ATXN2 expr inh: inconclusive
